Screens as filed in PubChem.
In the library only some 19% were active in any assay of this set; here they are far more common.
DT40 TDP1 no CPT – qHTS for Inhibitors of human tyrosyl-DNA phosphodiesterase 1 (TDP1): qHTS in cells in absence of CPT; DT40 Tdp1-/- hTDP1 cells, no CPT, ATP luminescence, 48 h; Potency, µM (top dose mostly 46.2 µM), actives largely listed as inhibitors; hit rate 15% among 420,000; also: nearly all actives have a fitted effect of over 55% in size
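Compound effects on proliferation are scored in DT40 Tdp1-/-;hTDP1 cells in the absence of CPT. ATP levels (CellTiter-Glo luminescence) are recorded after a ≥48 hr, 37 °C incubation.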
HT1080 IDH1KD tx – HT-1080 IDH1 knockdown cell toxicity (counter line); HT-1080 IDH1 knockdown viability, ATP luminescence, 48 h; Potency, µM (top dose mostly 46.1 µM), most hits filed as cytotoxic; hit rate 2% among 360,000
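% activity derives from luminescence (CellTiter-Glo), normalised to DMSO and no-cell wells. HT-1080-IDH1KD cells, 750/well, had 48 h compound exposure at 37 °C.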
HT1080NT lethal – kills 2HG-producing HT-1080-NT fibrosarcoma cells; HT-1080-NT fibrosarcoma viability, CellTiter-Glo ATP luminescence, 48 h; hit rate 1.6% among 360,000; Potency, µM (highest dose often 46.1 µM), hits mostly cytotoxic;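 also: NT is the 2HG producing partner of a matched IDH1 knockdown line; nearly all actives have a fitted effect of over 55% in size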
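Fibrosarcoma NT cells, 750 per well in 5% FBS RPMI, were exposed to compound for 48 hours. Viability: CellTiter-Glo luminescence.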
ELG1 DNA repair – inhibitors of ELG1-dependent DNA repair in HEK293T cells | HEK293T ELG1-luciferase reporter, luminescence, 16 h; DNA damage induced by 5-fluorouridine | Potency, µM (top dose mostly 46.1 µM), hits mostly inhibitors | hit rate 2.3% among 330,000 | AID 504467; also: nearly all actives have a fitted effect of over 55% in size
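Quantitative HTS, concentration-response format. 2,000 cells/well co-treated with 5-fluorouridine and compound, 16 hr in 5% CO2 at 37 °C; ONE-Glo luminescence read after 30 min.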
IL1B secr inh – inflammasome signaling inhibition, IL-1 beta readout | activity change, % at 57.5 µM | THP-1 LPS/ATP IL-1B secretion, AlphaLISA, 16 h; stronger effect = lower value | AID 743279 | hit rate 4.7% among 360,000; in the data active = activity change below about -50%; inconclusive = mostly about -30% to -49%
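THP-1 cells pretreated 1 hr with compounds (up to 57.5 uM final), then stimulated with LPS (250 ng/mL final) plus ATP (1.25 mM final); secreted IL-1B measured by AlphaLISA after 16 hr, decreased signal indicating inhibition.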
TDP1 cell CPT – growth inhibition of DT40 Tdp1-/-;hTDP1 cells with camptothecin (screen for TDP1 inhibitors). AID 686979. chicken DT40 Tdp1-/-;hTDP1 cells + 20 nM CPT, ATP luminescence, 48 h. hit rate 12% among 420,000. Potency, µM (series often up to 46.2 µM), usual class: inhibitors; also: nearly all actives have a fitted effect of over 55% in size
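Cell growth measured by CellTiter-Glo luminescence after a minimum 48 h, 37 C compound exposure with 20 nM CPT in Tdp1-knockout DT40 cells stably expressing hTDP1, seeded 400/well; qHTS titration format.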
Hits are given with their value; n = inactive; u = inconclusive; x = no result given; [ ] = dose if it differs, or a comment. Unless noted, calls follow the shape of the dose curve; as a rule, active = well fitted curve in the direction sought with a large enough effect; inconclusive = small, poorly fitted or top-dose-only effect, or another doubt; inactive = no such curve, though single readings can be large; an effect the other way counts as inactive or inconclusive.

SMILES	DT40 TDP1 no CPT	HT1080 IDH1KD tx	HT1080NT lethal	ELG1 DNA repair	IL1B secr inh	TDP1 cell CPT
Cc1ccc(NC(=O)CCS(=O)(=O)c2ccc3c(c2)oc(=O)n3C)c(Br)c1	n	x	x	x	x	u
Cc1ccc(NC(=O)CCNS(=O)(=O)c2ccccc2)c(C(=O)c2ccccc2)c1	u	n	n	n	n	21µM
O=C(Nc1cc(Cl)ccc1N1CCOCC1)c1ccc2c(c1)OCCO2	n	n	n	u	-71	u
Cc1cnc(SCc2ccccn2)nc1C1CCCN(Cc2ccsc2)C1 (centres undefined)	15µM	x	x	x	x	15µM
O=C(Cc1cccs1)N[C@@H]1C(=O)N2C(C(=O)[O-])=C(C[n+]3ccccc3)CS[C@H]12	n	x	x	x	x	n
COc1ccccc1C1CN(Cc2cccn2-c2ncccn2)Cc2ccccc2O1 (centres undefined)	n	x	x	x	x	n[9.04 µM]
Cc1ccc(Nc2nc(N)nc(CSC(=S)N3CCOCC3)n2)c(C)c1	26µM	n	n	u	u	u
CCc1ccc(NC2=CC(=O)CC(C)(C)C2)cc1	n	n	n	n	-56	n
COc1cccc(C(=O)OCC(=O)c2ccc(Br)s2)c1OC	n	n	n	u	n	n
CCCn1c(=N)n(CC(=O)c2ccco2)c2ccccc21	n	n	n	n	n	n
CCCC(=O)c1ccc(N2CCN(S(=O)(=O)c3ccc(C)cc3)CC2)c(F)c1	7.08µM	n	n	n	n	u
CCC(=O)N(CCC(Cc1ccccc1)c1ccc2c(c1)OCO2)Cc1ccccc1F (centres undefined)	4.61µM	u	u	u	n	7.31µM
O=C(c1ccco1)N(CCCN1CCOCC1)c1nc(-c2ccc(F)cc2)cs1	16µM	u	u	9.2µM	-88	23µM
Cc1ccc2nc(-c3ccc(NC(=O)Cc4cccs4)cc3)[nH]c2c1	u	u	u	u	n	23µM
Cc1cccnc1NC(=O)NC(=O)c1ccc(C(C)(C)C)s1	16µM	n	n	u	n	u
CC(C)(C)NC(=O)CON=C1c2ccccc2-c2ccccc21	23µM	n	n	n	u	23µM
O=C(CN1CCCCCC1)Nc1ccccc1Cl	n	n	n	n	n	n
CC(=O)Nc1cccc(-c2ccnc3c2CC(C(=O)NCc2ccc(N(C)C)cc2)O3)c1 (centres undefined)	18µM	u	u	x	n	13µM
COc1ccc(NC(=O)c2ccc(Cl)c(S(=O)(=O)N3CC(C)OC(C)C3)c2)cn1 (centres undefined)	u	n	n	u	n	u
Cc1cc2c(cc1C)C(c1cc(Br)ccc1F)CC(=O)N2 (centres undefined)	16.4µM	u	u	u	n	u
Cc1ccccc1N1C(=O)c2cccc([N+](=O)[O-])c2C1=O	n	u	n	n	u	n
CCOC(=O)C1CCN(C(=O)Nc2cc(Cl)cc(Cl)c2)CC1	u	n	n	n	n	18µM
CC(C)c1ccc(NC(=O)COc2ccc(F)cc2C(=O)c2cnn(-c3ccccc3)c2)cc1	13µM	u	n	u	n	u
Cc1ccc(-c2nnc(Nc3ccc(O)cc3)c3ccccc23)cc1S(=O)(=O)NCC1CCCO1 (centres undefined)	23.1µM	x	x	x	x	u
COC(=O)c1ccc(CN2CCC3(CCC(CNC(=O)c4ccccc4)O3)CC2)cc1 (centres undefined)	n	x	x	x	x	n[9.04 µM]
SMILES	DT40 TDP1 no CPT	HT1080 IDH1KD tx	HT1080NT lethal	ELG1 DNA repair	IL1B secr inh	TDP1 cell CPT
CSc1nsc2nc(=O)c(/C=C3\C(C)=Nc4ccc(C)cc43)c(N)n12	u	u	u	u	n	16µM
O=C(c1ccccc1)N1CCN(C(=O)c2nn3c(C(F)(F)F)cc(-c4ccccc4)nc3c2Br)CC1	18µM	n	n	u	n	u
CCc1ccccc1NC(=O)C1CCCN(S(=O)(=O)c2ccc3[nH]c(=O)ccc3c2)C1 (centres undefined)	n	x	x	x	x	n
CC(=O)c1ccc(F)c(-c2cc(C)cc3c2OC(CNC(=O)c2csc(C)n2)C3)c1 (centres undefined)	21µM	x	x	x	x	n[9.04 µM]
COc1ccc(OC)c(-c2cc(Cl)c3c(c2)CC(CNC(=O)/C=C/c2ccccn2)O3)c1 (centres undefined)	n	x	x	x	x	n[9.04 µM]
CC(=O)NCCn1c(SCc2cc(F)ccc2F)nc2ccccc2c1=O	u	u	n	n	n	u
COCCNC(=O)c1ccc2c3n(nc2c1)-c1ccc(C)cc1CO3	u	n	n	u	u	u
COc1cc(NC(=O)CCc2c(C)nc3c(-c4ccc(F)cc4)c(C)nn3c2C)cc(OC)c1OC	6.5µM	x	x	x	x	5.2µM
OC(c1ccc(F)cc1)c1ncc(-c2cccc3ccccc23)[nH]1 (centres undefined)	u	n	n	x	n	u
Cc1ccc(S(=O)(=O)N2[C@@H](CO)CO[C@H]2CC(=O)c2cccs2)cc1	u	n	n	x	n	u
O=C(Nc1ccc2nc(-c3ccc4nc[nH]c4c3)[nH]c2c1)c1cccs1	u	n	n	n	n	n
CCCCN(C(=O)c1cccc(-n2cnnn2)c1)c1c(N)n(CCCC)c(=O)[nH]c1=O	n	n	n	x	n	n
Fc1ccc2cnc(-c3ccccc3)c(-c3cc(C(F)(F)F)cc(C(F)(F)F)c3)c2c1	16.4µM	n	n	n	n	u
COCCNC(=O)Cc1c(C)c2c(cc(C)c3c(C(C)(C)C)coc32)oc1=O	15µM	8.2µM	6.5µM	n	n	9.2µM
COc1ccccc1CCn1cnc2c3cc(C)ccc3n(C)c2c1=O	11.6µM	n	n	u	n	18.4µM
O=C(c1ccccc1)c1ccc(-n2ccnc2)c([N+](=O)[O-])c1	21µM	n	n	n	n	n
